Assay results: PubChem BioAssay AID493114 (The Scripps Research Institute Molecular Screening Center, 2011)
This is one part of the list. Unmarked numbers belong to inactive results.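 How the source made its calls: active means mean percent activation across triplicates above a set limit taken from the earlier primary procaspase-3 screen; inactive means the rest.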

molecular target: Caspase-3 (Homo sapiens) (UniProt P42574); experiment: procaspase-3 activators, counter-screen for dual procaspase-3/7 activator project, biochemical, absorbance, PC-3 D3A mutant, human (AID 493114); settings: recombinant PC-3 D3A, Ac-DEVD-pNA absorbance 405 nm; at 8.5 µM; stronger effect = higher value; 100% = enzyme control; aspartates 9, 28, 175 changed to alanine;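 further: 0% = DMSO wells and 100% = DMSO wells with 5 µM added PC-3 D3A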
Sequence (P42574 whole entry D9A/D28A/D175A): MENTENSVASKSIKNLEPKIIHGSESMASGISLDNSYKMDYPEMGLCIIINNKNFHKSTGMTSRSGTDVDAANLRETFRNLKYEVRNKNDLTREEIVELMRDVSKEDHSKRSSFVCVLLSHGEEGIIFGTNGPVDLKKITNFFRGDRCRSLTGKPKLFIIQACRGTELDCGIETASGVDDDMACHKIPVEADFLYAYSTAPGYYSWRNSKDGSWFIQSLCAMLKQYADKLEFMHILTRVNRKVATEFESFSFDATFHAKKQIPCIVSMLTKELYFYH

Q: For `CNS(=O)(=O)c1cccc(C(=O)NC2CCCc3ccccc32)c1` (stereo not given), which activation is on record?
A: Its activation is 2.51%.

Q: With `CCCCOC(=O)Cn1c(=O)n(CC(=O)OCCCC)c2cc(C)ccc21` as the molecule, how does the activation read?
A: Its activation is 2.96%.

Q: How did the activation turn out when `COc1ccc(Nc2ncc(C(=O)N3CCN(c4ccccc4OC)CC3)c3ccccc23)cc1` was run?
A: The activation was 0.74%.

Q: `CCOC(=O)C1(CCOC)CCN(Cc2cc3ccccc3s2)CC1` was tested. Which activation did it give?
A: Its activation is 2.49%.

Q: For `COc1ccc2sc(-c3ccc(S(C)(=O)=O)cc3)c(C#Cc3cncn3C)c2c1`, which activation is on record?
A: The activation was -29.9%.

Q: How did the activation turn out when `COc1ccc(-c2onc3ccc(C(C)=O)cc23)cc1` was run?
A: Its activation is -28%.

Q: For `COc1ccccc1N=Cc1c(O)c2ccccc2oc1=O`, which activation is on record?
A: Its activation is -28.6%.

Q: How did the activation turn out when `COc1ccc(Nc2ncnc3sc(-c4ccccc4)cc23)c(OC)c1` was run?
A: The activation was -22.7%.

Q: With `COc1ccc(/C=N/Nc2nc3ccccc3c(=O)[nH]2)cc1` as the molecule, how does the activation read?
A: The activation was 0.42%.

Q: With `CCN(CC)c1ccc2oc(=O)c(C)nc2c1` as the molecule, how does the activation read?
A: Its activation is -12.2%.

Q: How did the activation turn out when `Fc1ccc(N2N=C(c3cccs3)CC2c2ccco2)c(F)c1` (stereo not given) was run?
A: Its activation is -29.1%.

Q: Which activation does the source give for `CC1(C)Cc2c(C#N)c(SCc3nc4ccccc4[nH]3)nc(N3CCOCC3)c2CO1` here?
A: Its activation is -28.2%.

Q: How did the activation turn out when `CC(=O)Oc1ccc2c(C)c(CC(C)O)c(=O)oc2c1` (stereo not given) was run?
A: Its activation is -29.8%.

Q: Which activation does the source give for `O=C1OCCN1C(=O)[C@H]1[C@H](c2ccc(F)cc2)C(c2ccccc2)=NN1c1ccc(Br)cc1` here?
A: The activation was -28.8%.

Q: Which activation does the source give for `Nc1cccc2c1C(=O)N(Cc1nnc(-c3ccccc3Br)o1)C2=O` here?
A: Its activation is -28.5%.
